Measurements reported in PubChem BioAssay AID463213 (Sanford-Burnham Center for Chemical Genomics, 2010).
In all, about 7,400 compounds went through this assay and about 4,100 (55%) were called active.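 Rule for the calls: active = inhibition of yeast growth at or above a set limit in either of two repeat tests at 20 µM; inactive = the rest.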 The set was probably picked from earlier hits. Only a sample is shown.

test: growth inhibitors of tim10-1 mutant yeast, confirmation, single concentration, luminescence, S. cerevisiae (AID 463213);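 note: tim10-1 mutant grown at permissive 25 °C to find synthetic lethal compounds; 0% = DMSO yeast wells and 100% = medium wells without yeast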; conditions: S. cerevisiae tim10-1 ts strain growth, BacTiter-Glo, 24 h; at 20 µM; stronger effect = higher value

inhibition, inactive:
Clc1ccc(Nc2nc(-c3cccs3)cs2)nc1 15%
COc1cccc(-c2cc3nc4c(c(N5CCC6(CC5)OCCO6)n3n2)CCCC4)c1 -1.05%
CCn1c(COc2c(C)cccc2C)nnc1SCc1nc2ccccc2c(=O)[nH]1 20.1%
FC(F)(F)c1cccc(NC(=S)Nc2cccc(Cl)c2)c1 21.2%
O=c1oc(-c2ccco2)nc2sc3c(c12)CCCCC3 3.45%
COc1cc(N=Cc2c(O)[nH]c3ccccc23)cc(OC)c1OC 20.7%
CSc1nnc(NC(=O)c2nc(S(=O)(=O)Cc3ccc(C)cc3)ncc2Cl)s1 -0.5%
S=C(NCc1ccc(Cl)cc1)NC12CC3CC(CC(C3)C1)C2 3.55%
O=C1CC(c2ccccc2)=NN1c1ccc([N+](=O)[O-])cc1 23.8%
CCC(=O)N1CCc2cc(S(=O)(=O)NC(C(=O)N3CCc4ccccc4C3)C(C)C)ccc21 (stereo unspecified) 22.2%
CN1CCN(c2ccccc2NC(=O)COc2ccc(C3CCCCC3)cc2)CC1 12.4%
Cc1ccc(NC(=O)CCOc2ccccc2)cc1S(=O)(=O)Nc1ccccc1Cl 29.1%
Cn1c(C(=O)OC(C(=O)NC2CCCCC2)c2ccccn2)cc2sccc21 (stereo unspecified) 17.9%
O=C(CCc1ccc(S(=O)(=O)N2CCOCC2)cc1)Nc1ccc2ccccc2c1 28.1%
N#Cc1ccc(CSc2nnc(-c3ccccn3)n2-c2ccc(Cl)cc2)cc1 30.9%
Cn1c(CCCOc2ccc(Cl)cc2Cl)n[nH]c1=S 17.5%
COc1ccc(/C=N/Nc2ncnc3sc4c(c23)CCCC4)cc1O 17.2%
COC(=O)c1cc(S(=O)(=O)N2CCN(c3cc(C)ccc3C)CC2)c[nH]1 17.7%
CCOC(=O)C1(S(=O)(=O)c2ccccc2)CCN(Cc2ccccc2)CC1 14.3%
COc1ccc(N2CCN(C(=O)CCSCc3ccccc3F)CC2)cc1 16.8%
COc1cc(Cl)c(C)cc1NC(=O)CSc1nnc(-c2ccco2)n1CC(C)C 24.4%
COc1ccccc1CSc1ncc(-c2ccc([N+](=O)[O-])cc2)[nH]1 27.1%
Cc1ccc2c(c1)c1ncnc(N3CCc4ccccc4C3)c1n2C 22.1%
CN(C(=O)COc1nnc(-c2cccs2)c(-c2cccs2)n1)c1ccccc1 17%
Nc1nc(-c2ccccc2)cc(-c2ccccc2)n1 10%
Cc1ccc(OS(=O)Nc2cccc3nccnc23)cc1 (stereo unspecified) 25.4%
CCCCNC(=S)N/N=C1\CCCCc2ccccc21 22.1%

inhibition, active:
Fc1ccccc1/C=C1\CCCC2=C1Nc1ncnn1C2c1ccccc1F (stereo unspecified) 30.5%
O=C(/C=C/c1ccc(Cl)c([N+](=O)[O-])c1)c1cccnc1 62%
CC(C)CCNC(=O)c1ccc2c(Cl)c3c(nc2c1)CCC3 35%
Cc1cc(N)n2nc(-c3ccc(C(C)(C)C)cc3)cc2n1 42%
COc1ccc(Oc2cn[nH]c2-c2ccc(OC)cc2O)cc1 39.3%
Nc1ccccc1Sc1ccc(C(F)(F)F)cc1[N+](=O)[O-] 61.2%
O=C(Nc1nc(-c2ccco2)c(-c2ccco2)s1)c1ccco1 65.9%
Oc1c(CN2CCN(c3ccc(F)cc3)CC2)cc(Cl)c2cccnc12 32%
Cc1ccc(SC(CC(=O)c2ccc(C(C)(C)C)cc2)C(=O)O)cc1 (stereo unspecified) 38.5%
CN(C)CCN(C(=O)C1=COCCO1)c1nc2ccc(Cl)cc2s1 69%
COC(=O)CSc1snnc1-c1ccc(Cl)c(Cl)c1 31.9%
COCCNC(=O)/C(C#N)=C/c1cccc(OCc2ccccc2)c1 70.2%
COc1ccc2nc(/N=C(\N)NC(=O)Nc3ccccc3)nc(C)c2c1 51%
COC(C/C=C/C(=O)[C@@H](C)OCc1ccccc1)OC 43.7%
CCc1cccc(CC)c1NC(=S)NCc1ccc2[nH]c(C)cc2c1 35.8%
CCOC(=O)C1Sc2[nH]c(=O)sc2C(c2ccc(Cl)cc2)C1C(=O)OCC (stereo unspecified) 33.5%
C[C@@H](NC(=O)OC(C)(C)C)c1nnc(S(=O)(=O)Cc2ccccc2)o1 48.3%
O=C1NC(Nc2nc3ccccc3s2)(C(F)(F)F)C(=O)N1C1CCCCC1 (stereo unspecified) 35.5%
Cc1ccc(-c2cn3cc(C)ccc3n2)cc1 43.9%
CCCN(CC1COc2ccccc2O1)C(=S)Nc1ccc(C)cc1 (stereo unspecified) 36.7%
CCn1nccc1C(=O)Nc1ccc(Cl)c(Cl)c1 37.8%
COc1ccc(C(=O)Nc2ccc(-n3nncc3C(C)(C)C)cc2)cc1 38.6%
Cc1cccc(NC(=S)NCc2ccc3[nH]c4c(c3c2)CCCC4)c1 35.3%
Cc1ccc(C(=O)/C=C/c2c(C)nn(-c3ccccc3)c2Cl)cc1 38%
CCCc1cc(-c2nc(-c3ccc(C)cc3)cs2)ccn1 34.8%
Cc1oc2cc(Br)c(O)c(Br)c2c1C(=O)c1ccccc1 36.2%
COc1ccc(C(=O)Nc2ccccc2C(=O)N/N=C/c2ccccc2OC)cc1 56.6%
CC(C)NC(=O)/C(C#N)=C\c1ccc(N(C)C)c(Br)c1 46.5%
COc1ccc(/C(N)=N/OC(=O)CCCc2ccccc2)cc1 48.1%
Cc1ccc(-c2csc(-c3c[nH]c4ccccc34)n2)cc1 50.9%
O=C(c1ccc2nc(N3CCOCC3)sc2c1)N1CCN(c2ccc(Cl)cc2)CC1 41.5%
Cc1ccc(Oc2nc(-c3ccccn3)nc3ccccc23)cc1 35.5%
O=C(CSc1cccc2cccnc12)N/N=C/c1cccnc1 36%
O=C(O/N=C(/c1ccccc1)c1ccncc1)c1ccccc1[N+](=O)[O-] 35.3%
